In PubChem BioAssay AID1159580 (chemical genetic matrix, 2015):
Several values for one entry are separate records, joined by “and”; a condition that tells them apart may be missing. Identical values can stand only once. Hit rate of the full screen: of about 5,500 compounds, about 2,000 (36%) were called active. Not shown: some 18% with an inconclusive outcome. No stated cut-off is given here; in the data, active means normalized growth mostly below about 0.91 (no sharp cut-off); inconclusive means no clear call, values can overlap the other calls; inactive means mostly above about 0.92. The list shows a part of the results.

Experiment: chemical genetic growth profiling, strain panel (AID 1159580);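 further: tested at 20 µM; growth read once vehicle control cultures reached saturation at 30 °C; 1 = growth at the plate median or of vehicle wells; lower values mean less growth of the strain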
Conditions: growth OD
[1] = S. cerevisiae deletion strains, locus YBR229C, strain ROT2, hits give low values
[2] = S. cerevisiae deletion strains, locus YDL101C, strain DUN1, hits give low values
[3] = S. cerevisiae deletion strains, locus YDL134C, strain PPH21, hits give low values
[4] = S. cerevisiae deletion strains, locus YDR150W, strain NUM1, hits give low values
[5] = S. cerevisiae deletion strains, locus YEL061C, strain CIN8, hits give low values
[6] = S. cerevisiae deletion strains, locus YHR030C, strain SLT2, hits give low values
[7] = S. cerevisiae deletion strains, locus YJR043C, strain POL32, hits give low values
[8] = S. cerevisiae deletion strains, locus YKL190W, strain CNB1, hits give low values
[9] = S. cerevisiae deletion strains, locus YLR039C, strain RIC1, hits give low values
[10] = S. cerevisiae deletion strains, locus YLR262C, strain YPT6, hits give low values
[11] = S. cerevisiae deletion strains, locus YMR263W, strain SAP30, hits give low values
[12] = S. cerevisiae deletion strains, locus YNL322C, strain KRE1, hits give low values
[13] = S. cerevisiae deletion strains, locus YPL241C, strain CIN2, hits give low values

Measured: normalized growth

CN1C(=O)CC[C@H]1c1cccnc1
inactive: S. cerevisiae deletion strains, locus YBR021W, strain FUR4, hits give low values 1 | [1] 1 | S. cerevisiae deletion strains, locus YCL029C, strain bik1, hits give low values 1.02 | S. cerevisiae deletion strains, locus YDL035C, strain GPR1, hits give low values 1.02 | S. cerevisiae deletion strains, locus YDL074C, strain BRE1, hits give low values 1.04 | [2] 1.01 | [3] 1 | S. cerevisiae deletion strains, locus YDL185W, strain tfp1, hits give low values 1.03 | S. cerevisiae deletion strains, locus YDL192W, strain arf1, hits give low values 1.01 | S. cerevisiae deletion strains, locus YDR101C, strain arx1, hits give low values 1.05 | [4] 0.992 | S. cerevisiae deletion strains, locus YDR162C, strain NBP2, hits give low values 1.01 | S. cerevisiae deletion strains, locus YDR318W, strain mcm21, hits give low values 1.02 | S. cerevisiae deletion strains, locus YDR388W, hits give low values 1.02 | S. cerevisiae deletion strains, locus YDR502C, strain sam2, hits give low values 1.04 | [5] 0.993 | S. cerevisiae deletion strains, locus YER110C, hits give low values 1.03 | S. cerevisiae deletion strains, locus YER155C, strain BEM2, hits give low values 0.992 | S. cerevisiae deletion strains, locus YER167W, strain BCK2, hits give low values 0.997 | S. cerevisiae deletion strains, locus YGL078C, strain dbp3, hits give low values 1.03 | S. cerevisiae deletion strains, locus YGL086W, strain mad1, hits give low values 1.03 | S. cerevisiae deletion strains, locus YGL248W, strain PDE1, hits give low values 1.02 | S. cerevisiae deletion strains, locus YGR135W, strain pre9, hits give low values 1.01 | S. cerevisiae deletion strains, locus YGR229C, strain SMI1, hits give low values 1.01 | S. cerevisiae deletion strains, locus YGR252W, strain gcn5, hits give low values 1.11 | [6] 0.997 and 1.05 | S. cerevisiae deletion strains, locus YHR079C, strain IRE1 (second series), hits give low values 1.03 | S. cerevisiae deletion strains, locus YHR079C, strain IRE1, hits give low values 1.04 | S. cerevisiae deletion strains, locus YHR094C, strain hxt1, hits give low values 1.01 | S. cerevisiae deletion strains, locus YHR129C, strain ARP1, hits give low values 0.993 | S. cerevisiae deletion strains, locus YHR200W, strain rpn10, hits give low values 1.01 | S. cerevisiae deletion strains, locus YIL066C, strain RNR3, hits give low values 1.01 | S. cerevisiae deletion strains, locus YIL073C, strain SPO22, hits give low values 1.07 | S. cerevisiae deletion strains, locus YIL125W, strain kgd1, hits give low values 1.02 | S. cerevisiae deletion strains, locus YIR030C, strain dcg1, hits give low values 1.02 | S. cerevisiae deletion strains, locus YJL095W, strain BCK1, hits give low values 1.01 and 1.02 | S. cerevisiae deletion strains, locus YJL134W, strain LCB3, hits give low values 0.996 | S. cerevisiae deletion strains, locus YJL168C, strain set2, hits give low values 1 | S. cerevisiae deletion strains, locus YJL187C, strain SWE1 (second series), hits give low values 1.01 | [7] 1.02 | S. cerevisiae deletion strains, locus YJR066W, strain TOR1, hits give low values 0.992 | S. cerevisiae deletion strains, locus YKL009W, strain mrt4, hits give low values 1.03 | S. cerevisiae deletion strains, locus YKL068W, hits give low values 1.01 | S. cerevisiae deletion strains, locus YKL085W, strain MDH1 (second series), hits give low values 1.01 | S. cerevisiae deletion strains, locus YKL085W, strain MDH1, hits give low values 1.01 | [8] 1 | S. cerevisiae deletion strains, locus YKR001C, strain vps1, hits give low values 1.03 | [9] 1.02 | S. cerevisiae deletion strains, locus YLR058C, strain SHM2, hits give low values 1 | S. cerevisiae deletion strains, locus YLR102C, strain apc9, hits give low values 1.02 | S. cerevisiae deletion strains, locus YLR113W, strain HOG1, hits give low values 1.06 | [10] 1.04 | S. cerevisiae deletion strains, locus YLR268W, strain sec22, hits give low values 1.03 | S. cerevisiae deletion strains, locus YLR330W, strain CHS5, hits give low values 0.999 | S. cerevisiae deletion strains, locus YLR342W, strain FKS1 (second series), hits give low values 1.01 | S. cerevisiae deletion strains, locus YLR371W, strain rom2, hits give low values 0.983 | S. cerevisiae deletion strains, locus YLR418C, strain cdc73, hits give low values 1.03 | S. cerevisiae deletion strains, locus YML016C, strain PPZ1, hits give low values 0.993 | S. cerevisiae deletion strains, locus YML032C, strain rad52, hits give low values 1.02 | S. cerevisiae deletion strains, locus YML124C, strain tub3, hits give low values 1.01 | S. cerevisiae deletion strains, locus YMR078C, strain ctf18, hits give low values 1.02 | S. cerevisiae deletion strains, locus YMR223W, strain ubp8, hits give low values 1.01 | [11] 1 | S. cerevisiae deletion strains, locus YMR307W, strain GAS1, hits give low values 0.998 | S. cerevisiae deletion strains, locus YNL067W, strain RPL9B, hits give low values 1.01 | S. cerevisiae deletion strains, locus YNL183C, strain NPR1, hits give low values 0.992 | S. cerevisiae deletion strains, locus YNL233W, strain BNI4, hits give low values 1.01 | S. cerevisiae deletion strains, locus YNL250W, strain rad50, hits give low values 1.02 | S. cerevisiae deletion strains, locus YNL271C, strain bni1, hits give low values 1.02 | S. cerevisiae deletion strains, locus YNL298W, strain CLA4, hits give low values 1.04 | S. cerevisiae deletion strains, locus YNL307C, strain MCK1, hits give low values 1.03 | [12] 0.993 | S. cerevisiae deletion strains, locus YNR052C, strain pop2, hits give low values 1.02 | S. cerevisiae deletion strains, locus YOL006C, strain TOP1, hits give low values 1.04 | S. cerevisiae deletion strains, locus YOL012C, strain htz1 0.58 | S. cerevisiae deletion strains, locus YOL147C, strain pex11, hits give low values 1.04 | S. cerevisiae deletion strains, locus YOR061W, strain CKA2, hits give low values 1.01 | S. cerevisiae deletion strains, locus YOR069W, strain VPS5, hits give low values 0.997 | S. cerevisiae deletion strains, locus YOR136W, strain idh2, hits give low values 1.02 | S. cerevisiae deletion strains, locus YOR144C, strain elg1, hits give low values 1.01 | S. cerevisiae deletion strains, locus YOR184W, strain ser1, hits give low values 1.03 | S. cerevisiae deletion strains, locus YOR231W, strain MKK1, hits give low values 1.04 | S. cerevisiae deletion strains, locus YOR316C, strain cot1, hits give low values 1.04 | [13] 0.995 | S. cerevisiae deletion strains, locus YPL256C, strain CLN2, hits give low values 1.16 | S. cerevisiae deletion strains, locus YPR119W, strain clb2, hits give low values 1 | S. cerevisiae deletion strains, locus YPR141C, strain kar3, hits give low values 1 | S. cerevisiae deletion strains, locus YPR163C, strain tif3, hits give low values 1.06 | S. cerevisiae deletion strains, locus YPR167C, strain met16, hits give low values 1.01 | S. cerevisiae deletion strains, strain wtn01, hits give low values 1.04

O=C1CSC(c2cccnc2)N1c1ccc(C2CCCCC2)cc1 (configuration not stated)
inactive: S. cerevisiae deletion strains, locus YAL013W, strain DEP1, hits give low values 1 | [1] 1.01 | [2] 1.03 | [3] 0.941 | [4] 1.05 | [5] 0.999 | S. cerevisiae deletion strains, locus YGR078C, strain PAC10, hits give low values 1.01 | [6] 1.28 | S. cerevisiae deletion strains, locus YHR087W, strain rtc3, hits give low values 1.02 | [7] 1.02 | S. cerevisiae deletion strains, locus YJR075W, strain HOC1, hits give low values 0.941 | [8] 0.945 | [9] 0.926 | S. cerevisiae deletion strains, locus YLR058C, strain SHM2 (second series), hits give low values 0.991 | S. cerevisiae deletion strains, locus YLR085C, strain ARP6, hits give low values 0.917 | [10] 0.888 | S. cerevisiae deletion strains, locus YML094W, strain GIM5, hits give low values 1.07 | S. cerevisiae deletion strains, locus YMR219W, strain ESC1, hits give low values 1.02 | [11] 1.06 | S. cerevisiae deletion strains, locus YNL153C, strain GIM3, hits give low values 1.01 | S. cerevisiae deletion strains, locus YNL298W, strain CLA4 (second series), hits give low values 0.951 | [12] 1 | S. cerevisiae deletion strains, locus YNR030W, strain Alg12, hits give low values 0.963 | S. cerevisiae deletion strains, locus YPL055C, strain LGE1, hits give low values 1.04 | [13] 1.09 | S. cerevisiae deletion strains, locus YPR135W, strain CTF4, hits give low values 0.832 | S. cerevisiae strains, strain wild type, hits give low values 0.96
